# Measured values taken from PubChem BioAssay (EPA / NIEHS).
# Activity calls are given as the source filed them. The calls were made as follows: active = hit-call score of the fitted dose curve at least 0.9, where 1 is the maximum; inactive = score below 0.9.
# Assays:
# Settings in all cases: mRNA level, 48 h; actives raise or lower the signal
# [1] = read-out: Apoptosis regulator Bcl-2 (Homo sapiens) (UniProt P10415); assay: LTEA_HepaRG_BCL2: Life Technologies and Expression Analysis (LTEA) Assay for Bcl-2 gene using HepaRG (AID 2283475);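 also: BCL2 transcript by TaqMan qRT-PCR normalised to ACTB GAPDH and POLR2A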
# Outline: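 Each chemical was tested in duplicate on HepaRG cultures held in serum-free induction medium for 48 h, highest concentration 100 uM with half-log dilutions. Transcript levels came from multiplexed qRT-PCR, normalised to housekeeping genes; activity was scored in either direction relative to DMSO.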
# Caspase-3 (Homo sapiens) = Caspase-3 (Homo sapiens) (UniProt P42574); assay: LTEA_HepaRG_CASP3: Life Technologies and Expression Analysis (LTEA) Assay for cysteine-aspartic acid protease (CASP3) using HepaRG (AID 2283477)
# Outline: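 In HepaRG liver cells dosed for 48 h at up to 100 uM (eight-point, duplicate), CASP3 expression changes are scored by qRT-PCR. Activity is fitted in both directions with 0.5% DMSO as baseline.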
# [2] = read-out: Cytochrome P450 (CYP1A2), CYP1A2 (gene 1544); assay: LTEA_HepaRG_CYP1A2: Life Technologies and Expression Analysis (LTEA) Assay for Cytochrome P450 (CYP1A2) using HepaRG (AID 2283479);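 as to AC50: TaqMan qRT-PCR transcript level normalized to ACTB GAPDH and POLR2A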
# Outline: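 Assesses CYP1A2 mRNA in human HepaRG liver cells after 48 h chemical exposure at up to 100 uM. Values come from qRT-PCR with bidirectional curve fitting relative to DMSO.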
# [3] = read-out: cysteine-aspartic acid protease (CASP8), CASP8 (gene 841); assay: LTEA_HepaRG_CASP8: Life Technologies and Expression Analysis (LTEA) Assay for cysteine-aspartic acid protease (CASP8) using HepaRG (AID 2283480)
# Outline: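 Concentration-response in duplicate up to 100 uM (half-log steps, 0.5% DMSO) on differentiated HepaRG cultures for 48 h. Expression change of CASP8 mRNA is determined by TaqMan qRT-PCR with housekeeping-gene normalization.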
# [4] = read-out: Cytochrome P450 (CYP2B6), CYP2B6 (gene 1555); assay: LTEA_HepaRG_CYP2B6: Life Technologies and Expression Analysis (LTEA) Assay for Cytochrome P450 (CYP2B6) using HepaRG (AID 2283481)
# Outline: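 Using 48 h treatment of HepaRG cells in serum-free induction medium, concentrations spanned half-log steps from 100 uM in 0.5% DMSO vehicle. CYP2B6 mRNA induction or loss is scored by qRT-PCR against DMSO.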
# [5] = read-out: Cytochrome P450 2C19 (Homo sapiens) (UniProt P33261); assay: LTEA_HepaRG_CYP2C19: Life Technologies and Expression Analysis (LTEA) Assay for CYP2C19 using HepaRG (AID 2283482)
# Outline: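 Human HepaRG liver cells received test chemicals for 48 h (highest 100 uM, half-log dilutions in 0.5% DMSO). CYP2C19 mRNA induction or loss is read by multiplexed qRT-PCR and fitted in both directions versus vehicle.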
# CYP2C8 (gene 1558) = assay: LTEA_HepaRG_CYP2C8: Life Technologies and Expression Analysis (LTEA) Assay for CYP2C8 using HepaRG (AID 2283483)
# Outline: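 This is a transcriptional endpoint in HepaRG cultures: 48 h exposure, highest concentration 100 uM. CYP2C8 mRNA is quantified by TaqMan qRT-PCR.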
# CYP2C9 (gene 1559) = assay: LTEA_HepaRG_CYP2C9: Life Technologies and Expression Analysis (LTEA) Assay for CYP2C9 using HepaRG (AID 2283484)
# Outline: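 Eight-point concentration-response (highest 100 uM, half-log dilutions) in HepaRG cells for 48 h; CYP2C9 expression by qRT-PCR normalized to ACTB, GAPDH, POLR2A. Bidirectional fit, DMSO baseline.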
# CYP2E1 (gene 1571) = assay: LTEA_HepaRG_CYP2E1: Life Technologies and Expression Analysis (LTEA) Assay for CYP2E1 using HepaRG (AID 2283485)
# Outline: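 Assay uses 48 h exposure of HepaRG hepatic cells, eight concentrations to 100 uM. Expression of CYP2E1 is quantified by TaqMan qRT-PCR with ACTB, GAPDH and POLR2A normalization; curves fitted in both directions relative to vehicle.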
# CYP4A11 (gene 1579) = assay: LTEA_HepaRG_CYP4A11: Life Technologies and Expression Analysis (LTEA) Assay for CYP4A11 using HepaRG (AID 2283486)
# Outline: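 Readout is CYP4A11 mRNA induction or suppression (qRT-PCR, ACTB/GAPDH/POLR2A normalization) in human HepaRG cells after 48 h chemical treatment, concentrations to 100 uM in 0.5% DMSO, fitted bidirectionally against vehicle.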
# [6] = read-out: Cytochrome P450 3A4 (Homo sapiens) (UniProt P08684); assay: LTEA_HepaRG_CYP3A4: Life Technologies and Expression Analysis (LTEA) Assay for CYP3A4 using HepaRG (AID 2283487)
# Outline: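 HepaRG, 48 h exposure, 8-pt CRC from 100 uM (half-log), 0.5% DMSO, duplicates; serum-free induction medium. Readout: CYP3A4 mRNA, qRT-PCR, ACTB/GAPDH/POLR2A normalization. Bidirectional fit vs DMSO.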
# [7] = read-out: DNA damage-inducible transcript 3 (DDIT3), DDIT3 (gene 1649); assay: LTEA_HepaRG_DDIT3: Life Technologies and Expression Analysis (LTEA) Assay for DNA damage-inducible transcript 3 (DDIT3) using HepaRG (AID 2283488)
# Outline: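 Eight-point concentration-response (100 uM highest, half-log dilutions) in HepaRG, 48 h, duplicate wells. Endpoint: qRT-PCR mRNA, normalized (ACTB, GAPDH, POLR2A), bidirectional fitting with DMSO as baseline.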
# [8] = read-out: Pro-epidermal growth factor (Homo sapiens) (UniProt P01133); assay: LTEA_HepaRG_EGF: Life Technologies and Expression Analysis (LTEA) Assay for Epidermal growth factor (EGF) using HepaRG (AID 2283489)
# Outline: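 EGF expression changes in human HepaRG cells are scored by bidirectional fitting relative to 0.5% DMSO controls. Chemicals are tested at eight half-log concentrations up to 100 uM for 48 h in serum-free induction medium.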
# [9] = read-out: Early growth response protein 1 (EGR1) transcription factor, EGR1 (gene 1958); assay: LTEA_HepaRG_EGR1: Life Technologies and Expression Analysis (LTEA) Assay for Early growth response protein 1 (EGR1) transcription factor using HepaRG (AID 2283490)
# Outline: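 EGR1 expression change in human HepaRG after 48 h chemical exposure, assessed by housekeeping-normalized qRT-PCR; concentration-response up to 100 uM, fitted in both directions against DMSO controls.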
# [10] = read-out: Cytochrome P450 3A7 (Homo sapiens) (UniProt P24462); assay: LTEA_HepaRG_CYP3A7: Life Technologies and Expression Analysis (LTEA) Assay for CYP3A7 using HepaRG (AID 2283492)
# Outline: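 Cells were thawed, plated, cultured 48 h, then treated for a further 48 h with chemicals (eight-point half-log series from 100 uM, 0.5% DMSO). RNA was isolated and CYP3A7 expression quantified by qRT-PCR normalised to ACTB, GAPDH and POLR2A.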
# CYP3A5 (gene 1577) = assay: LTEA_HepaRG_CYP3A5: Life Technologies and Expression Analysis (LTEA) Assay for CYP3A5 using HepaRG (AID 2283493)
# Outline: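 Readout was CYP3A5 mRNA by qRT-PCR. HepaRG cultures were exposed for 48 h in serum-free induction medium to chemicals at up to 100 uM, and responses were fitted in both directions relative to DMSO vehicle.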
# [11] = read-out: Fatty Acid-Binding Protein 1 (FABP1), FABP1 (gene 2168); assay: LTEA_HepaRG_FABP1: Life Technologies and Expression Analysis (LTEA) Assay for Fatty Acid-Binding Protein 1 (FABP1) using HepaRG (AID 2283494)
# Outline: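 Values reflect bidirectional concentration-response fitting of FABP1 mRNA change against 0.5% DMSO controls. Human HepaRG cultures received eight half-log doses (top 100 uM) for 48 h; expression quantified by TaqMan qRT-PCR with housekeeping-gene normalization.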
# [12] = read-out: Cytochrome P450 4A22 (Homo sapiens) (UniProt Q5TCH4); assay: LTEA_HepaRG_CYP4A22: Life Technologies and Expression Analysis (LTEA) Assay for Cytochrome P450 4A22 (CYP4A22) using HepaRG (AID 2283495)
# Outline: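 Cryopreserved HepaRG cells, plated and cultured 48 h, then switched to serum-free induction medium and treated 48 h (duplicates, up to 100 uM, half-log steps, 0.5% DMSO). Expression change of CYP4A22 was fitted bidirectionally against vehicle.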
# [13] = read-out: Cytochrome P450 7A1 (Homo sapiens) (UniProt P22680); assay: LTEA_HepaRG_CYP7A1: Life Technologies and Expression Analysis (LTEA) Assay for Cytochrome P450 7A1 (CYP7A1) using HepaRG (AID 2283496)
# Outline: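 Using 0.5% DMSO as vehicle and baseline, chemicals were tested in duplicate over an 8-point range from 100 uM on HepaRG cells for 48 h; qRT-PCR signals were normalised to ACTB, GAPDH and POLR2A.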
# [14] = read-out: Glutathione S-Transferase (GSTA2), GSTA2 (gene 2939); assay: LTEA_HepaRG_GSTA2: Life Technologies and Expression Analysis (LTEA) Assay for Glutathione S-Transferase (GSTA2) using HepaRG (AID 2283497)
# Outline: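 Oxidative-stress marker GSTA2 is quantified by TaqMan qRT-PCR in HepaRG cultures treated 48 h across an eight-point range to 100 uM. Expression is normalized to endogenous controls and compared with 0.5% DMSO vehicle.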
# Chain of Caspase-3 (Homo sapiens) (P42574 whole entry, looked up): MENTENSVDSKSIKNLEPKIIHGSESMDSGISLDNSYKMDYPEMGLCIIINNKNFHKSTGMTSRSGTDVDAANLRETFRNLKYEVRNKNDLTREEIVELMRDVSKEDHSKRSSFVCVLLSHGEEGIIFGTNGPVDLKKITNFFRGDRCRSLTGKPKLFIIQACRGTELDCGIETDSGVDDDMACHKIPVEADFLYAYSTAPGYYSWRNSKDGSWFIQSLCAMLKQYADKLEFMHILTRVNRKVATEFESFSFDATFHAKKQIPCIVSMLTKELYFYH
# Chain of Cytochrome P450 2C19 (Homo sapiens) (P33261 whole entry, looked up): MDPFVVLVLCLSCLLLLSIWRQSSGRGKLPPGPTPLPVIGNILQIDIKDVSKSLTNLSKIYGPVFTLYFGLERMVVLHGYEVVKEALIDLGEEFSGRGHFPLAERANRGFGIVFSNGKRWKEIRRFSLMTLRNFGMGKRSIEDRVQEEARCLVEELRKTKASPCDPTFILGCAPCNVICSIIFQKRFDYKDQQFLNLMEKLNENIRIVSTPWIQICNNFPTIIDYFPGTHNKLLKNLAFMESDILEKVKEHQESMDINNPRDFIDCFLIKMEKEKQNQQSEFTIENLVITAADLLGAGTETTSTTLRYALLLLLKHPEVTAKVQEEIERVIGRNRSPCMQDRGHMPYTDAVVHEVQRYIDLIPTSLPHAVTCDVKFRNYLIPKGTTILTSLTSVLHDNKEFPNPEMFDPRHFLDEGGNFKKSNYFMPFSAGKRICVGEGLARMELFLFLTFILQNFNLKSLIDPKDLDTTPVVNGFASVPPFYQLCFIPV
# Chain of Apoptosis regulator Bcl-2 (Homo sapiens) (P10415 whole entry, looked up): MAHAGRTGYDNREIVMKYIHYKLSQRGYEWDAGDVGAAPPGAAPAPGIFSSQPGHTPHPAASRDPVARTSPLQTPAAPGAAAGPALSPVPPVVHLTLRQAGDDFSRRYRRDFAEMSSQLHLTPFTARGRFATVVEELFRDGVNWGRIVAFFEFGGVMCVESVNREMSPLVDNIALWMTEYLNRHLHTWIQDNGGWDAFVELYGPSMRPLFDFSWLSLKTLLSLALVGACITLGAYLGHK
# Chain of Cytochrome P450 3A7 (Homo sapiens) (P24462 whole entry, looked up): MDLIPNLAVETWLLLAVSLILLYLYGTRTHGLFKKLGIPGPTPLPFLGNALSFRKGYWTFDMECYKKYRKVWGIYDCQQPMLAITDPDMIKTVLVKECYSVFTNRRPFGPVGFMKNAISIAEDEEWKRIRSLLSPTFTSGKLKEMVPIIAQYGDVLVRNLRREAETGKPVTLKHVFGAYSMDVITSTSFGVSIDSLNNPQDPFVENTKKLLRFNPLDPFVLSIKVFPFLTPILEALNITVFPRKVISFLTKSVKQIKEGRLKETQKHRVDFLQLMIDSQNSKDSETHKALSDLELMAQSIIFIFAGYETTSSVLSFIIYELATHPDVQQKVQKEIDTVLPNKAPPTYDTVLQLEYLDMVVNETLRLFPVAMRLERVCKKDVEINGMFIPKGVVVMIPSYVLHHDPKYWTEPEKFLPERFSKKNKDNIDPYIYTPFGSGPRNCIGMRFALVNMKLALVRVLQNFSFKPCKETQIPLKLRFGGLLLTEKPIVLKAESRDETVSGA
# Chain of Cytochrome P450 3A4 (Homo sapiens) (P08684 whole entry, looked up): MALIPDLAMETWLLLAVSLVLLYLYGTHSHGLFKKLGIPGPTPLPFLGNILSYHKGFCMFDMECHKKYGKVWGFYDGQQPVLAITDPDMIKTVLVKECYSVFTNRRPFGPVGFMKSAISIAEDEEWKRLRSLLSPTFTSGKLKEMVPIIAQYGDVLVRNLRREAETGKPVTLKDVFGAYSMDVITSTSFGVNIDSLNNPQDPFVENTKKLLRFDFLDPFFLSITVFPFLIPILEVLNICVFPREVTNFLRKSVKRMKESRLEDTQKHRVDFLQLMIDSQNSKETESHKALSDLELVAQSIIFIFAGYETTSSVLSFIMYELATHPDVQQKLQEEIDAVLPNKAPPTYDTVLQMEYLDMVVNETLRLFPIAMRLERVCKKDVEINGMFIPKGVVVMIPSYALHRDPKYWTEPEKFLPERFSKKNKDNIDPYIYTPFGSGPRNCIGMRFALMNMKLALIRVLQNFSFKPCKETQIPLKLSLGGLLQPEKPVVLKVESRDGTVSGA
smiles,measurement,setting,value
Cc1[nH]nc2c1N=C(c1ccccc1Cl)c1cc([N+](=O)[O-])ccc1N2,AC50,[1],8.98 µM (active)
same,outcome,Caspase-3 (Homo sapiens),inactive
same,AC50,[2],11.5 µM (active)
same,outcome,[3],inactive
same,AC50,[4],8.93 µM (active)
same,AC50,[5],4.24 µM (active)
same,AC50,CYP2C8 (gene 1558),7.45 µM (active)
same,AC50,CYP2C9 (gene 1559),5.12 µM (active)
same,AC50,CYP2E1 (gene 1571),10.1 µM (active)
same,AC50,CYP4A11 (gene 1579),5.26 µM (active)
same,AC50,[6],77.6 µM (active)
same,outcome,[7],inactive
same,outcome,[8],inactive
same,outcome,[9],inactive
same,AC50,[10],2.83 µM (active)
same,AC50,CYP3A5 (gene 1577),13.4 µM (active)
same,AC50,[11],8.85 µM (active)
same,AC50,[12],8.32 µM (active)
same,AC50,[13],27 µM (active)
same,AC50,[14],17.2 µM (active)
CCC(C)c1ccccc1O (centres undefined),outcome,[1],inactive
same,outcome,Caspase-3 (Homo sapiens),inactive
same,outcome,[2],inactive
same,outcome,[3],inactive
same,outcome,[4],inactive
same,outcome,[5],inactive
same,outcome,CYP2C8 (gene 1558),inactive
same,outcome,CYP2C9 (gene 1559),inactive
same,outcome,CYP2E1 (gene 1571),inactive
same,outcome,CYP4A11 (gene 1579),inactive
same,outcome,[6],inactive
same,outcome,[7],inactive
same,outcome,[8],inactive
same,outcome,[9],inactive
same,outcome,[10],inactive
same,outcome,CYP3A5 (gene 1577),inactive
same,outcome,[11],inactive
same,outcome,[12],inactive
same,outcome,[13],inactive
same,outcome,[14],inactive
N=C(N)c1ccc(OCCCCCOc2ccc(C(=N)N)cc2)cc1,AC50,[1],73.6 µM (active)
same,AC50,Caspase-3 (Homo sapiens),69.8 µM (active)
same,AC50,[2],5.43 µM (active)
same,AC50,[3],30.1 µM (active)
same,AC50,[4],3.74 µM (active)
same,AC50,[5],6.53 µM (active)
same,AC50,CYP2C8 (gene 1558),3.73 µM (active)
same,AC50,CYP2E1 (gene 1571),6.51 µM (active)
same,AC50,CYP4A11 (gene 1579),3.02 µM (active)
same,AC50,[7],3.45 µM (active)
same,AC50,[8],22.2 µM (active)
same,AC50,[9],27.1 µM (active)
same,AC50,[11],4.05 µM (active)
same,AC50,[12],3.87 µM (active)
same,AC50,[13],6.66 µM (active)
same,AC50,[14],7.03 µM (active)
O=C(c1ccccc1)c1ccccc1,outcome,[1],inactive
same,outcome,Caspase-3 (Homo sapiens),inactive
same,outcome,[3],inactive
same,outcome,[7],inactive
same,outcome,[8],inactive
same,outcome,[9],inactive
same,AC50,[11],0.851 µM (active)
same,outcome,[14],inactive
